Data as given in PubChem BioAssay (NCATS).
Inconclusive results are not listed. Values without a mark were called inactive. Active and inactive are the calls of the source. Unless noted, the call rests on the fitted dose curve; in most records, active means well fitted curve in the direction sought with a large enough effect; inconclusive means small, poorly fitted or top-dose-only effect, or another doubt; inactive means no such curve, though single readings can be large; an effect the other way counts as inactive or inconclusive.

Assay: qHTS for differential inhibitors of proliferation of Plasmodium falciparum line D10 (AID 1877);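 further: parasites grown with compound for 72 h before DNA staining; plate controls were vehicle wells for no effect and reference inhibitor wells for full effect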
Conditions: series mostly up to 28.7 µM; activity change, negative = inhibition: at the top concentration

Compared with `Oc1ccc(/C=C/c2cc(O)cc(O)c2)cc1`, `O=C(NCCNCC(O)COc1ccc(O)cc1)N1CCOCC1` (stereo unspecified) is higher in “activity change, negative = inhibition” value: -17.9% for the first, -8.14% for the second.

Compared with `C[C@@](Cc1ccc(O)c(O)c1)(NN)C(=O)O`, `O=c1[nH]c(=O)n([C@H]2C[C@H](O)[C@@H](CO)O2)cc1/C=C/Br` is higher in “activity change, negative = inhibition” value: -15.5% for the first, -5.51% for the second.

Assay: qHTS for differential inhibitors of proliferation of Plasmodium falciparum line Dd2 (AID 1882); further: nearly all actives have a fitted effect of over 65% in size; further: potency means the concentration at half of the fitted maximal effect;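 on activity change, negative = inhibition: compound exposure of 72 h on infected erythrocytes; plate controls were DMSO vehicle for no effect and 0.29 µM artemisinin for full effect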
Conditions: Potency: Plasmodium falciparum Dd2 proliferation inhibition; series mostly up to 28.7 µM; activity change, negative = inhibition: at the top concentration
Outline: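 RBC culture, 0.3% parasitemia / 2.5% Hct final; cpd added by pin tool in DMSO; 72 h, 37 C, 5% CO2; lysis buffer + SYBR Green I, o/n RT dark; FI 485/535; norm. to artemisinin 0.29 uM and DMSO.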

Compared with `Oc1ccc(/C=C/c2cc(O)cc(O)c2)cc1`, `O=C(NCCNCC(O)COc1ccc(O)cc1)N1CCOCC1` (stereo unspecified) is lower in “activity change, negative = inhibition” value: 1.39% for the first, 0.431% for the second.

In the case of `O=c1[nH]c(=O)n([C@H]2C[C@H](O)[C@@H](CO)O2)cc1/C=C/Br`, the “activity change, negative = inhibition” value is reported as 4.16%.

In the case of `C[C@@](Cc1ccc(O)c(O)c1)(NN)C(=O)O`, the Potency is reported as 10 µM (active).

Assay: qHTS for differential inhibitors of proliferation of Plasmodium falciparum line W2 (AID 1883);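 further: parasites grown with compound for 72 h before lysis and staining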; further: potency means the concentration at half of the fitted maximal effect;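 on activity change, negative = inhibition: 0% = vehicle wells and -100% = control inhibitor wells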
Conditions: Potency: Plasmodium falciparum W2 proliferation inhibition; series mostly up to 28.7 µM; activity change, negative = inhibition: at the top concentration

For `Cc1cc(C)c(NC(=O)C[C@H](CC(=O)O)c2cccc3ccccc23)c(C(=O)N2CCC3(CCCC3)CC2)c1`, the Potency was 11.2 µM (active).

First: O=C(NCCNCC(O)COc1ccc(O)cc1)N1CCOCC1 (stereo unspecified)
Second: O=c1[nH]c(=O)n([C@H]2C[C@H](O)[C@@H](CO)O2)cc1/C=C/Br
The “activity change, negative = inhibition” value of the first is lower: -8.78% for the first, -4.89% for the second.

Assay: qHTS for differential inhibitors of proliferation of Plasmodium falciparum line HB3 (AID 1886);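 further: parasites grown with compound for 72 h before SYBR Green readout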; further: potency means the concentration at half of the fitted maximal effect;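 on activity change, negative = inhibition: plate controls were vehicle for no effect and reference inhibitor for full effect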
Conditions: Potency: Plasmodium falciparum HB3 proliferation inhibition; series mostly up to 28.7 µM; activity change, negative = inhibition: at the top concentration

First: Oc1ccc(/C=C/c2cc(O)cc(O)c2)cc1
Second: O=C(NCCNCC(O)COc1ccc(O)cc1)N1CCOCC1 (stereo unspecified)
The “activity change, negative = inhibition” value of the first is lower: -20.8% for the first, -3.84% for the second.

In the case of `O=c1[nH]c(=O)n([C@H]2C[C@H](O)[C@@H](CO)O2)cc1/C=C/Br`, the “activity change, negative = inhibition” value is reported as -0.152%.

For `Cc1cc(C)c(NC(=O)C[C@H](CC(=O)O)c2cccc3ccccc23)c(C(=O)N2CCC3(CCCC3)CC2)c1`, the Potency was 14.1 µM (active).

Assay: qHTS Assay for Identification of Small Molecule Inducers of Hypoxia Response (AID 2120; active means well fitted curve in the direction sought with a large enough effect in the signal ratio, with a control signal flat, not every such curve was filed as active; the % refers to the signal ratio; further: potency means the concentration at half of the fitted maximal effect; on activation: 0% is about no effect)
Conditions: hypoxia response reporter cells, beta-lactamase ratio readout; series mostly up to 104 µM; activation: at the top concentration
Outline: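 Read-out: CCF4 FRET emission ratio 460nm/530nm (excitation 405nm), converted to %Activity, with AC50 fitted across a compound titration. ME-180 cells carried an HRE-driven beta-lactamase reporter; compound exposure 17 h, 37 degrees C.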

Compared with `NC(N)=O`, `NCCN` is higher in “activation” value: -0.0488% for the first, 0.866% for the second.

First: CC(C)(C)CC(C)(C)c1ccc(OCCO)cc1
Second: OCc1ccccc1
The “activation” value of the first is higher: 0.6% for the first, 0.0046% for the second.

First: C[C@H](CCC(=O)O)[C@H]1CC[C@H]2[C@@H]3[C@H](O)C[C@@H]4C[C@H](O)CC[C@]4(C)[C@H]3C[C@H](O)[C@]12C
Second: CC[C@H]1OC(=O)[C@H](C)[C@@H](O[C@H]2C[C@@](C)(OC)[C@@H](O)[C@H](C)O2)[C@H](C)[C@@H](O[C@@H]2O[C@H](C)C[C@H](N(C)C)[C@H]2O)[C@](C)(O)C[C@@H](C)CN(C)[C@H](C)[C@@H](O)[C@]1(C)O
The “activation” value of the first is lower: -0.241% for the first, 1.27% for the second.

Compared with `Oc1cccc(O)c1O`, `Cc1ccc(S(=O)(=O)O)cc1C` is higher in “activation” value: 0.6% for the first, 1.07% for the second.

Going from `c1ccc2ccccc2c1` to `[O-][N+](=Nc1ccccc1)c1ccccc1`, the “activation” value falls from 1.51% to 0.4%.

Going from `ClC(Cl)Cl` to `OCl`, the “activation” value falls from 0.186% to -0.087%.

First: CC1=CCC2CC1C2(C)C (stereo unspecified)
Second: Cc1ncc[nH]1
The “activation” value of the first is lower: -0.955% for the first, 0.293% for the second.

Going from `O=P(O)(O)O` to `OB(O)O`, the “activation” value rises from -0.1% to -0.0093%.

Going from `O=c1n(CC2CO2)c(=O)n(CC2CO2)c(=O)n1CC1CO1` (stereo unspecified) to `Nc1ncnc2c1ncn2[C@H]1CC[C@@H](CO)O1`, the “activation” value rises from -0.316% to 0.458%.

Compared with `CC(C)O`, `CO` is lower in “activation” value: 0.0807% for the first, -0.0403% for the second.

First: CC/C=C\C/C=C\C/C=C\CCCCCCCC(=O)O
Second: C/C=C/C=C/C(=O)O
The “activation” value of the first is higher: 1.07% for the first, -1.1% for the second.

Going from `CCCCC` to `CCOC(C)OCC`, the “activation” value rises from -0.205% to 0.262%.

Compared with `OC[C@H]1O[C@@H]2O[C@H]3[C@H](O)[C@@H](O)[C@@H](O[C@H]4[C@H](O)[C@@H](O)[C@@H](O[C@H]5[C@H](O)[C@@H](O)[C@@H](O[C@H]6[C@H](O)[C@@H](O)[C@@H](O[C@H]7[C@H](O)[C@@H](O)[C@@H](O[C@H]1[C@H](O)[C@H]2O)O[C@@H]7CO)O[C@@H]6CO)O[C@@H]5CO)O[C@@H]4CO)O[C@@H]3CO`, `CO/N=C(/C(=O)N[C@@H]1C(=O)N2C(C(=O)O)=C(COC(N)=O)CS[C@H]12)c1ccco1` is lower in “activation” value: 0.878% for the first, 0.4% for the second.

Compared with `Nc1nccs1`, `CC1=CC(=O)NS(=O)(=O)O1` is higher in “activation” value: -0.0403% for the first, 0.625% for the second.

For `OCC(O)CO`, the Potency was “inactive”.
With `CCCCO` the Potency was “inactive”.
With `O.O.O.O.O.O.O.O=S(=O)([O-])[O-].[Co+2]` the Potency was 31.6 µM (active).
